M18AAP inhibitor = PfM18AAP inhibitors, malaria aminopeptidase, primary screen, biochemical, QFRET, recombinant enzyme; M18 aspartyl aminopeptidase (Plasmodium falciparum 3D7); AID 1822, 2009; 290,000 tested, 1.2% active; H-Glu-NHMec fluorogenic cleavage; inhibition, % at 7.35 µM;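 active = inhibition above the campaign mean inhibition over all tested compounds plus 3 SD, cut at about 28% in these data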;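 also: 0% = plate median of test compound wells and 100% = 2 mM ZnCl2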
PAFAH2 inh = PAFAH2 enzyme inhibitors, primary screen, biochemical, fluorescence polarization, human; recombinant PAFAH2, FP-rhodamine activity probe; Platelet-activating factor acetylhydrolase 2, cytoplasmic (Homo sapiens), Q99487; 340,000 tested, 0.99% active; inhibition, % at 3.39 µM;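 active = inhibition above the mean over all tested compounds plus 3 SD, cut at about 30% in these data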;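 also: inhibitors block probe labeling of enzyme so polarization drops; 0% = enzyme with DMSO and 100% = wells lacking PAFAH2 protein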
PAFAH1B3 FP inh = PAFAH1B3 enzyme inhibitors, primary screen, biochemical, fluorescence polarization, human. Platelet-activating factor acetylhydrolase IB subunit alpha1 (Homo sapiens), Q15102. recombinant PAFAH1B3, FP-rhodamine probe. inhibition, % at 3.39 µM. 340,000 tested, 0.28% active. AID 492972, 2010;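 active = inhibition above the screen-wide average of all tested compounds plus 3 SD, cut at about 25% in these data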;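 also: 0% = enzyme with DMSO only and 100% = wells lacking PAFAH1B3 protein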
Pemphigus Ab inh = inhibitors of pemphigus antibody binding to DSG3, primary screen, biochemical, bead-based, flow cytometry, scFv-GFP. AID 588358, 2011. DSG3-coupled beads, scFv-anti-DSG3-GFP binding; stronger effect = lower value. binding (percent of control), % at 10 µM. 310,000 tested, 0.48% active. Desmoglein-3 (Homo sapiens), P32926;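 active = binding more than 3 SD below its plate's average and above zero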;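 also: hits lower antibody fragment binding to DSG3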
Target sequence (P32926 whole entry, looked up, the tested form may be a part): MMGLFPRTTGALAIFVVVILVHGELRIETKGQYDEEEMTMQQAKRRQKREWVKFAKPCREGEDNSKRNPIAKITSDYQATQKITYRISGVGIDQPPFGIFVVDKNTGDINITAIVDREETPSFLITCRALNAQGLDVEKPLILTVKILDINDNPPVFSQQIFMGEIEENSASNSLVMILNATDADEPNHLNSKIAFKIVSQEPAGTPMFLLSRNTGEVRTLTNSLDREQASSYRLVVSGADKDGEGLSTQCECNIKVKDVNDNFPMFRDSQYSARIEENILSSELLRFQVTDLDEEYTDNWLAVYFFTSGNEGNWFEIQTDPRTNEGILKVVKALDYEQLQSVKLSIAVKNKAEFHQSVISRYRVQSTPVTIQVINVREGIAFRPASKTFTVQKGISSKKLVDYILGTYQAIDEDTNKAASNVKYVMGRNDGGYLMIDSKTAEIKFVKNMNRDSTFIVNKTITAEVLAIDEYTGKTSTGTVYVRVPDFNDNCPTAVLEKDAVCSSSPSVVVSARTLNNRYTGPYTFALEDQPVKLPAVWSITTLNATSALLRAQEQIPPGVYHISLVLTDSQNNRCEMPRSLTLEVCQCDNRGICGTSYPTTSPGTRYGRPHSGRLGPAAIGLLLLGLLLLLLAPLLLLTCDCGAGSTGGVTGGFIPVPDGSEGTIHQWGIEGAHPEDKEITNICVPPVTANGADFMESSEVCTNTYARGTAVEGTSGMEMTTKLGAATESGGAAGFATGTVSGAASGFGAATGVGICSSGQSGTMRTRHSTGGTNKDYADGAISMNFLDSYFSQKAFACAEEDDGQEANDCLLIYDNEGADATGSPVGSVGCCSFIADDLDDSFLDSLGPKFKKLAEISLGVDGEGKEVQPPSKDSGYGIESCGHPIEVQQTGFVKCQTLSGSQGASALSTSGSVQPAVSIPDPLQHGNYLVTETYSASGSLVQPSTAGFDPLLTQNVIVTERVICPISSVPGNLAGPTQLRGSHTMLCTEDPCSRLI
pPAFAH FP inh = pPAFAH enzyme inhibitors, primary screen, biochemical, fluorescence polarization, human. AID 463082, 2010. recombinant pPAFAH, FP-rhodamine probe fluorescence polarization. inhibition, % at 3.39 µM. 330,000 tested, 1.5% active. Platelet-activating factor acetylhydrolase (Homo sapiens), Q13093;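 active = inhibition above the mean inhibition across the screen plus 3 SD, cut at about 25% in these data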;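 also: inhibitors block binding of the rhodamine activity-based probe so polarization drops; 0% = enzyme with DMSO and 100% = wells lacking pPAFAH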
PAFAH1B2 inh = PAFAH1B2 enzyme inhibitors, primary screen, biochemical, fluorescence polarization, human | Platelet-activating factor acetylhydrolase IB subunit alpha2 (Homo sapiens), P68402 | recombinant PAFAH1B2, FP-rhodamine activity probe | inhibition, % at 3.39 µM | 340,000 tested, 1.2% active | AID 492953, 2010;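 active = inhibition above the mean of all tested compounds plus 3 SD, cut at about 24% in these data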;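 also: 0% = enzyme with DMSO and 100% = wells lacking PAFAH1B2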
* = called active by the depositor; / = not tested or not shown; ! = not confirmed by another sample. Most compounds without a hit are left out; they make up all but 3.8% or so of the library.

SMILES	M18AAP inhibitor	PAFAH2 inh	PAFAH1B3 FP inh	Pemphigus Ab inh	pPAFAH FP inh	PAFAH1B2 inh
O=Cc1cc2cc3c(cc2nc1Cl)OCCO3	-12	/	/	/	2	/
O=C(O)c1cc(N/N=C/c2ccc(-c3ccc(F)cc3)o2)ccc1Cl	-7	0	5	/	31*	5
C[C@@H]1CN([C@@H](C)CO)C(=O)CCCn2nncc2CO[C@H]1CN(C)S(=O)(=O)c1cccc(F)c1	/	/	/	105	/	/
Cc1ccc(N2C(=O)C3C4C=CC(CNC(=S)N5CCN(c6cccc(C)c6)C(C)C5)(O4)C3C2=O)cc1 (stereo unspecified)	0	0	8	83*	11	5
Cc1oc(C)c2c(=O)ccc3c(c12)OC(N)=C(C#N)C3c1ccc(F)cc1 (stereo unspecified)	11	1	-3	90	32*	-2
CCc1ccc(-c2cc(C)no2)cc1S(=O)(=O)N1CCN(c2ccc(F)cc2)CC1	3	9	6	96	7	4
O=C(c1ccc(Oc2ccccc2)cc1)c1nc2c(n1O)CCCC2	5	3	0	103	31*	6
N=c1c(S(=O)(=O)c2ccccc2)cc2c(=O)n3ccccc3nc2n1Cc1ccco1	-7	29	3	/	26*	2
COc1ccccc1NC(=O)CSc1nc(=O)n(Cc2ccncc2)c2c1CCCC2	/	2	4	101	5	2
Cc1ccc(S(=O)(=O)N2CCN(C(=O)N(c3ccccc3)c3ccccc3)CC2)cc1	4	12	3	98	4	26*
CCC1=NN2C(=N)/C(=C\c3ccc(OCc4cc(=O)n5nc(CC)sc5n4)c(OC)c3)C(=O)N=C2S1	0	9	-7	62*	/	-1
O=c1oc(-c2ccco2)nc2ccccc12	-3	23	5	102	-1	-1
C=CCn1c(-c2cccn(Cc3ccc(Cl)cc3Cl)c2=O)n[nH]c1=S	7	2	5	/	-6	29*
CN1C(=CC=C2C=C(I)C(=O)C(I)=C2)C(C)(C)c2ccccc21	-4	-333	-386	59*	/	-248
Nc1c(-c2ccccc2)cnc2cc(-c3ccccc3)nn12	2	2	10	80*	/	-4
Cc1nn(-c2ccccc2)c(Cl)c1/C=N/NC(=O)c1ccc(NS(=O)(=O)c2cccs2)cc1	-3	/	/	/	13	/
O=C(O)c1ccc2oc(=O)c(S(=O)(=O)c3ccccc3)cc2c1	0	17	4	99	2	27*
O=C(CCN1C(=O)c2ccccc2S1(=O)=O)Nc1cccc(F)c1	/	-6	2	96	1	2
O=C(COC(=O)c1cc(=O)[nH]c2ccccc12)Nc1cccc(S(=O)(=O)N2CCOCC2)c1	1	0	4	87	1	4
CC1CCCC(NC(=O)COC(=O)[C@@H](NC(=O)c2ccccc2Cl)C(C)C)C1C (stereo partly specified)	/	-5	5	/	0	1
O=C(Nc1nncs1)c1ccc2c(c1)OCO2	29*	-1	5	90	0	7
COc1cc(NS(=O)(=O)c2ccc3c(c2)C(C)(C)C(=O)N3C)cc(OC)c1	0	3	9	116	3	-2
Cc1cc(C(=O)N/N=C2\CCCC(=O)C2)c(C)n1-c1ccccc1	18	-4	7	100	28*	-2
COc1ccc(-c2csc(Nc3ncccc3C)n2)cc1OC	1	2	4	98	10	5
N#C/C(=C/c1ccccc1)c1nn(CCO)c(N)c1C#N	3	-8	11	95	7	3
SMILES	M18AAP inhibitor	PAFAH2 inh	PAFAH1B3 FP inh	Pemphigus Ab inh	pPAFAH FP inh	PAFAH1B2 inh
Cc1ccc(NC(=O)CN(C)C(=O)c2cc(-c3ccco3)nc3ccccc23)cc1	/	3	2	97	32*	1
C[C@@H]1CN([C@@H](C)CO)C(=O)c2cc(C#Cc3ccccc3)cnc2O[C@H]1CN(C)C(=O)c1ccccc1F	/	/	/	97	/	/
O=c1ccc2cc3c([nH]c4ccc(Br)cc43)oc-2c1O	10	52*	45*	70	79*	42*
O=C(c1ccco1)N1CCN(CC(O)COc2ccc(Br)cc2)CC1 (stereo unspecified)	-6	-7	-7	116	4	-5
CN(C(=S)NC(=O)C1CCCC1)c1ccccc1	/	/	/	92	/	/
N#Cc1ccccc1C[C@H](N)C(=O)NC[C@H]1O[C@@H](n2ccc(N)nc2=O)[C@H](O)[C@@H]1O	/	/	/	91	/	/
COc1cccc(N2CCN(C(=O)c3cc(-c4ccccc4)nc4c3cnn4C(C)C)CC2)c1	/	-3	-10	/	10	-5
CCCn1nc(C(=O)Nc2cc(OCC)c(N3CCOCC3)cc2OCC)c2ccccc2c1=O	/	1	-1	94	/	4
O=C(O)c1cc(N2N=C(C(F)(F)F)/C(=C/C=C/c3ccco3)C2=O)ccc1Cl	13	59*	37*	71	/	32*
Cc1ccccc1C(=O)N1CCN(c2ccc(NC(=O)CSc3ccc(Cl)cc3)cc2)CC1	-5	-1	4	112	18	31*
COc1ccc(NC(=O)Nc2ccccc2SC)c(OC)c1	5	-4	-10	-6.3*	2	-3
CC1CCC2(CC1)NC(=O)N(CC(=O)Nc1sc3c(c1C(N)=O)CCC3)C2=O (stereo unspecified)	7	19	11	95	25*	10
O=c1oc(-c2cccs2)nc2ccc(Cl)cc12	4	6	-2	87	-5	2
Cc1ccc2cc(C3C(C#N)=C(N)Oc4c3ccc3cccnc43)c(=O)[nH]c2c1 (stereo unspecified)	4	13	10	101	27*	9
Cc1cccc(NC(=O)c2cc(-c3ccccn3)nc3ccccc23)c1C	6	5	4	114	-2	2
Cc1onc(-c2c(Cl)cccc2Cl)c1C(=O)c1ccc(F)cc1	-7	/	/	104	-5	/
CCN1C(=O)[C@H]2[C@@H](c3ccc(-c4cccc(Cl)c4)cc3)N[C@@](C)(C(=O)OC)[C@H]2C1=O	/	-10	0	98	34*	-2
NC(=O)c1ccc(N=Cc2ccc([N+](=O)[O-])s2)cc1	-1	60*	13	102	14	8
COc1ccc(S(=O)(=O)N2CCOCC2)cc1NC(=O)/C=C/c1ccc(F)cc1	/	3	-1	101	/	0
C=CCc1cccc(C=Nc2cc(Br)ccc2O)c1O	10	3	9	132	13	1
O=C(COc1ccc2c(c1)oc(=O)c1ccccc12)NCCCN1CCOCC1	-5	2	12	83	-1	1
O=C(NCc1cccc(F)c1)c1cccc2c1C(=O)c1ccc(N3CCC(Cc4ccccc4)CC3)cc1S2(=O)=O	/	-21	-16	130	-4	-10

From PubChem
